Screening data (PubChem BioAssay)
Pf growth 96h = P. falciparum growth inhibition at 96 hours; P. falciparum luciferase reporter growth, 96 h; Potency, µM (highest dose often 28.7 µM), usual class: inhibitors; 6.9% of 320,000 active; AID 504834
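Two-generation exposure (96 h) targets delayed-death phenotype. Reporter parasites carrying integrated firefly luciferase, in red cells at 2% hematocrit and 0.05% parasitemia final, kept at 37 C, 5% CO2; luminescence loss indicates inhibition.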
Giardia FBPA inh = Giardia lamblia aldolase inhibition | A8B2U2 | purified Giardia FBPA | Potency, µM (highest dose often 59.6 µM), hits mostly inhibitors | 0.71% of 290,000 active; note: nearly all actives have a fitted effect of over 55% in size
Target sequence (A8B2U2 whole entry, looked up): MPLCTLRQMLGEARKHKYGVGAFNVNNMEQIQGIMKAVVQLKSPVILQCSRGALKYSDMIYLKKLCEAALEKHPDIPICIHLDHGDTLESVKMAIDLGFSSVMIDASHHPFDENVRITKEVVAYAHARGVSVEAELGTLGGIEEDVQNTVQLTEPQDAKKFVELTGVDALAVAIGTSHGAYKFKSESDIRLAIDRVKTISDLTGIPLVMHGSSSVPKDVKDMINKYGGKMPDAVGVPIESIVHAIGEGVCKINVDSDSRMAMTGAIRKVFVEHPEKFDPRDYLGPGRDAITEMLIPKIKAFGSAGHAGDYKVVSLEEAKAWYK
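40 nM FBPA preincubated 10 min at RT with compound (up to 57.5 uM final), then substrate plus GAPDH/TPI/NAD/arsenate coupling and diaphorase/resazurin added. Fluorescence read after 20 min at RT, 525/598 nm.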
Cycloheximide cs = counter-screen hit for Shiga toxin inhibitors, cycloheximide | cell reporter, cycloheximide protein synthesis inhibition counterscreen | max response, % | 12% of 300,000 active; in the data active = max response mostly above about 13%, no sharp cut-off; inactive = mostly below about 14%; note: read at 38.3 µM for the half of the compounds with a filed dose
NS1 inh = inhibitors of influenza NS1 protein function | Potency, µM (series often up to 46.1 µM) | 0.4% of 270,000 active | AID 2326; calls by dose curve; note: actives are rising curves; nearly all actives have a fitted effect of over 50% in size
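Growth recovery, yeast-based: influenza A NS1 expressed in S. cerevisiae causes slow growth, and suppressors are detected by OD600. The parent strain without NS1 is used as positive control.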
Shiga toxin inh = inhibitors of Shiga toxin in Vero cells; Vero cells, Shiga toxin protein synthesis inhibition reporter; inhibition, % at 38.7 µM; 9.2% of 290,000 active; in the data active = inhibition mostly above about 28%, no sharp cut-off; inactive = mostly below about 43%
Pf growth 48h = P. falciparum growth inhibition at 48 hours (one generation) | P. falciparum luciferase growth in erythrocytes, 48 h | AID 504832 | Potency, µM (doses to about 28.7 µM), usual class: inhibitors | 5.9% of 310,000 active
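A one-generation exposure of luciferase-tagged malaria parasites in RPMI 1640/Albumax erythrocyte culture, 37 C and 5% CO2. Inhibition is inferred from decreased luminescence after adding detection reagent.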
Each line names hits and unclear results; the compound was inactive in the other large screens. Only some compounds are listed: those with a hit (about 21% of all), similar ones and a draw of the others. Unless noted, calls come from the whole dose curve; as a rule, active = well fitted curve in the direction sought with a large enough effect; inconclusive = small, poorly fitted or top-dose-only effect, or another doubt; inactive = no such curve, though single readings can be large; an effect the other way counts as inactive or inconclusive.

C/C(CC(=O)Nc1ccc(N(C)C)cc1)=N\NC(=O)c1ccncc1	none
N#C/C(=C\c1c[nH]c2ccc(Br)cc12)c1ccccn1	Pf growth 96h 9.28µM, Pf growth 48h inconclusive
N#CCCOC1(C#CCN2CCCC2)CCCCC1	Pf growth 96h inconclusive
C#CCOCCOCCOCCNc1nc(N2CCOCC2)nc(N2CCN(C(=O)[C@H](Cc3cc4ccccc4[nH]3)n3cc([C@@H](N)C(C)CC)nn3)CC2)n1 (stereo partly specified)	Pf growth 96h 2.9µM, Pf growth 48h inconclusive
Cn1c(-[n+]2c(-c3ccccc3)cc(-c3ccccc3)cc2-c2ccccc2)nc2c([N+](=O)[O-])cccc21	Pf growth 96h inconclusive, Pf growth 48h 12µM
CCOc1ccc(S(=O)(=O)c2c[nH]c3ccccc3c2=O)cc1	none
O=C(Nc1ccccc1Oc1cccnc1)C1CCCN(Cc2ccccc2O)C1 (stereo unspecified)	Pf growth 48h 13µM
Nn1c(SCC(=O)Nc2cc(C(F)(F)F)ccc2Cl)nncc1=O	Pf growth 96h inconclusive, Giardia FBPA inh inconclusive, Pf growth 48h 12µM
N=C1SC(CC(=O)Nc2ccccc2[N+](=O)[O-])C(=O)N1c1ccccc1 (stereo unspecified)	Pf growth 96h inconclusive, Pf growth 48h inconclusive
Cc1nc2sc(C(c3cccs3)N3CC(C)CC(C)C3)c(O)n2n1 (stereo unspecified)	Pf growth 96h inconclusive, Pf growth 48h 6.6µM
Cc1ccc(-c2csc(Cc3nc(-c4cc5ccccc5oc4=O)cs3)n2)cc1	none
CNC(=O)c1nc(C)n(-c2cc(Cl)ccc2Cl)n1	Cycloheximide cs 29
COc1cc(C(=O)Nc2ccc3c(c2)C(=O)N(CCC(=O)O)C3=O)cc(OC)c1OC	none (no result: Pf growth 96h)
COc1ccc(C(=O)NNC(=S)NC(=O)c2ccc(Br)o2)cc1OC	Pf growth 48h inconclusive
COc1ccc(N(C(C)=O)c2nc3ccccc3[nH]2)cc1	Pf growth 96h inconclusive
Cc1nnc2ccc(-c3ccc(NS(=O)(=O)c4ccccc4)cc3)nn12	Pf growth 48h inconclusive (no result: Giardia FBPA inh, Cycloheximide cs, NS1 inh, Shiga toxin inh)
CCCN(CCC)CCCNC(=O)c1ccc(CS(=O)(=O)c2c(Cl)cccc2Cl)o1	Pf growth 96h inconclusive
CCc1ccccc1NC(=O)COC(=O)C1C2CC3OC(=O)C1C3C2 (stereo unspecified)	none
CCOc1ccccc1NC1=CC(=O)CC(c2ccccc2)C1 (stereo unspecified)	none
COC(=O)C(NC(=O)CCc1c(C)nc2ncnn2c1C)C(C)C (stereo unspecified)	Pf growth 96h 13.1µM
CO/N=C(/C(=O)N[C@@H]1C(=O)N2C(C(=O)O)=C(CSC(=O)c3ccco3)CSC12)c1csc(N)n1 (stereo partly specified)	Pf growth 96h 13µM, Pf growth 48h inconclusive (no result: Giardia FBPA inh, Cycloheximide cs, NS1 inh, Shiga toxin inh)
CN(C)C(CNC(=O)CCc1nc2cc(Cl)ccc2n(Cc2ccccc2)c1=O)c1ccccc1 (stereo unspecified)	Pf growth 96h 10µM, Pf growth 48h 9.3µM (no result: Giardia FBPA inh, Cycloheximide cs, NS1 inh, Shiga toxin inh)
COc1ccc(-c2oc3cccnc3c2-c2ccc(OC)nc2)cc1	Pf growth 96h inconclusive, Cycloheximide cs 25, Shiga toxin inh 22
CCN(CC)CCOC(=O)c1ccc(N/C=C(/C#N)c2nc(-c3ccc(OC)c(OC)c3)cs2)cc1	Pf growth 96h inconclusive, Pf growth 48h inconclusive
Cn1c(Cn2cnc3ccccc32)nc2ccccc21	none (no result: Pf growth 96h)
CCOC(=O)Nc1ccc(C)cc1NC(=O)OCC	Pf growth 96h inconclusive
Cc1cc(OCC(=O)N2CCCC2)cc(C)c1Cl	Cycloheximide cs 9.4
COc1ccc(N2C(=O)NC(NS(=O)(=O)c3ccc(NC(C)=O)cc3)(C(F)(F)F)C2=O)cc1 (stereo unspecified)	Pf growth 96h 9.3µM
COc1ccc(-n2c(=O)c(-c3ccc(F)c(F)c3)nc3cncnc32)cc1	none (no result: Pf growth 96h, Cycloheximide cs, NS1 inh, Shiga toxin inh, Pf growth 48h)
Brc1ccc(-c2nnc(SCCC3OCCCO3)o2)cc1	Cycloheximide cs 41.6, Shiga toxin inh 59.4
c1cncc(C(c2nnnn2C2CCCC2)N2CCCC2)c1 (stereo unspecified)	Pf growth 96h 9.28µM
Cc1cccc(NC(=S)Nc2cccc3ccccc23)c1	Pf growth 96h inconclusive, Cycloheximide cs 32.0, Shiga toxin inh 95.3, Pf growth 48h 10.4µM
O=S(=O)(c1ccc(F)cc1)N1CCC(c2nc3ccccc3[nH]2)CC1	Pf growth 48h inconclusive (no result: Giardia FBPA inh)
Cc1ccc(C(=O)C(C)N(C(=O)c2ccc(Cl)cc2Cl)N2C(=O)CCCC2=O)cc1 (stereo unspecified)	Pf growth 96h 12µM
CCc1nccn1CCC(=O)N1CCCC(N2CCN(c3ccccc3C)CC2)C1 (stereo unspecified)	Pf growth 48h inconclusive
O=C(NCCS(=O)(=O)NCCCc1ccccc1)c1ccccc1	none (no result: Giardia FBPA inh, Cycloheximide cs, NS1 inh, Shiga toxin inh)
O=C(COC(=O)/C=C/c1ccco1)Nc1cccc([N+](=O)[O-])c1	none
Cc1ccc(C)c(NC(=O)CN(C)C(=O)CN2C(=O)C3CCCCC3C2=O)c1 (stereo unspecified)	none (no result: Giardia FBPA inh, Cycloheximide cs, NS1 inh, Shiga toxin inh)
CCCOC(=O)c1sc2nc3c(cc2c1N)C(=O)CCC3	none (no result: Pf growth 96h)
Cc1ccc(-n2ccc(-c3nn(-c4ccccc4)ccc3=O)n2)cc1	Pf growth 96h 7.38µM, Pf growth 48h inconclusive (no result: NS1 inh)
O=C1C(=Cc2ccco2)C(=O)c2ccccc21	Pf growth 96h 17µM, Cycloheximide cs 37
O=C(CNCCc1ccccc1)Nc1ccc(C(=O)N2CCCCC2)cc1	Giardia FBPA inh inconclusive, Cycloheximide cs 28
Cc1ccccc1-n1c(C)cc(/C=C(\C#N)C(=O)NCC2CCCO2)c1C (stereo unspecified)	Pf growth 96h 8.28µM, Cycloheximide cs 65.1, Shiga toxin inh 122.6
Cc1ccc(C(=O)NNC(=O)C2CCN(S(=O)(=O)c3ccc(C)cc3)CC2)cc1	Pf growth 48h 2.6µM
CC(C)N(C(=O)Nc1ccc2nsnc2c1)C(C)C	Pf growth 96h inconclusive, Giardia FBPA inh inconclusive
Nc1cc(C(F)(F)F)ccc1Nc1ccccc1	Cycloheximide cs 28, Shiga toxin inh 77 (no result: NS1 inh)
COCCn1nnnc1C(c1cccc(C#N)c1)N1CCCCCC1 (stereo unspecified)	Pf growth 48h inconclusive
COc1cc(OC)cc(C(=O)OC(C)C(=O)NC2CCCc3ccccc32)c1 (stereo unspecified)	Pf growth 48h inconclusive (no result: Giardia FBPA inh, Cycloheximide cs, NS1 inh, Shiga toxin inh)
CCCOc1ccc(/C=N/NC(=O)c2ccc3c(c2)OCO3)c(OCCC)c1	Pf growth 96h inconclusive, Pf growth 48h 5.9µM
CC(=O)O[C@H](C(=O)O[C@@H]1C[C@@H](CCC[C@H]2O[C@H](C(=O)OC(C)C)CC[C@@H]2C)O[C@@H](CC#N)C1)c1ccccc1	none (no result: Pf growth 96h, Cycloheximide cs, NS1 inh, Shiga toxin inh, Pf growth 48h)
CNC(=O)c1ccc(CNC(=O)OCc2ccccc2)cc1	none
Nc1nc(-c2cc3ccccc3o2)cs1	Cycloheximide cs 32.6, Shiga toxin inh 97.7
CC1CN(c2ncc(/C=N/NC(=O)c3ccccc3O)s2)CC(C)O1 (stereo unspecified)	Pf growth 96h inconclusive, Pf growth 48h inconclusive (no result: NS1 inh)
COc1ccc(Nc2nc3c(C)cccc3cc2C#N)cc1	Pf growth 48h inconclusive
